Screening data: PubChem, Sanford-Burnham Center for Chemical Genomics
Peg3 prom inh: Peg3 promoter activity inhibition | HeLa PEG-Prom luciferase reporter, luminescence, overnight | inhibition, % at 20 µM | actives 1.7% (n = 360,000) | AID 588405;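 active = inhibition of at least 50% at 20 µM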
C8 TRAIL sens: caspase-8 TRAIL sensitization; actives 1% (n = 360,000); AID 624354; inhibition (viability loss, TRAIL sensitization), % at 10 µM; NB7+C8 cells + TRAIL, ATPlite viability luminescence;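 active = compounds causing at least 50% loss of cell viability in the single-dose screen, relative to plate controls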
CF NFkB block: inhibitors of cystic fibrosis induced NF-kB; inhibition, % at 5 µM; actives 0.86% (n = 360,000); KKLEB NF-kB-GFP reporter, PAF-induced, GFP fluorescence overnight;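 active = at least 50% inhibition at 5 µM, scaled per plate between neutral and stimulator controls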;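 also: PAF is a Pseudomonas aeruginosa culture filtrate used as stimulus; plate controls were PAF-stimulated DMSO wells for no effect and unstimulated DMSO wells for full effect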
PPC-1+TRAIL kill: PPC-1 cancer cell killing with TRAIL present; actives 0.41% (n = 220,000); cell killing (% activity), % at 4 µM or 5 µM; PPC-1 cells + TRAIL, ATPLite viability luminescence;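 active = cell killing above 50% in the first pass at 4 µM, then a duplicate retest at 5 µM averaging 50% or more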;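 also: plate controls were cells with TRAIL plus DMSO for no effect and medium-only wells lacking cells for full effect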
HIF-2a inh: blocks HIF-2a reporter activity. 786-0 RCC cells HIF-2a reporter, luciferase luminescence, overnight. actives 0.72% (n = 360,000). inhibition, % at 18.8 µM. AID 624352;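 active = inhibition of the luminescence signal of 40% or more relative to plate controls, in a single-dose primary screen at 18.75 µM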
KKLEB cytotox: reduces viability of KKLEB cystic fibrosis airway cells | actives 0.36% (n = 360,000) | KKLEB CF airway cells viability, ATPlite luminescence, overnight; active compounds read low; cells stimulated with P. aeruginosa culture filtrate | AID 602141 | activity change (cytotoxicity), % at 5 µM;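 active = corrected activity change at or below -50% at 5 µM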
Active calls of the source: *. Shown are actives, neighbours in structure and some others; about 3.1% of the full set was active somewhere.

`CC1(C(=O)Nc2ccc3c(c2)OCCO3)CSCC(=O)N1CC(F)(F)F` (stereo not drawn) gave C8 TRAIL sens 4.3 and HIF-2a inh -28.9.
Screening Cc1ccc([N+](=O)[O-])cc1N=Nc1c(-c2ccc([N+](=O)[O-])cc2)[nH]n(C(N)=S)c1=O returned Peg3 prom inh 48.4, C8 TRAIL sens 50.3*, CF NFkB block -27.3, PPC-1+TRAIL kill 35.3, HIF-2a inh -29.4 and KKLEB cytotox -44.1.
`NC(=O)c1ccc(NC(=O)CNC(c2ccccc2)c2ccccc2)cc1` gave Peg3 prom inh -19.9, C8 TRAIL sens -10.0, CF NFkB block 8.6, HIF-2a inh 16.4 and KKLEB cytotox 0.4.
`Cc1nc2ccc(F)cc2cc1C(=O)NCC1CCCO1` (stereo not drawn) gave Peg3 prom inh -1.3, C8 TRAIL sens -1.5, CF NFkB block -6.6, PPC-1+TRAIL kill 1.5, HIF-2a inh 13.8 and KKLEB cytotox -88.8*.
O=C(NNC(=S)Nc1ccc(Br)cc1)c1cccnc1 was read as Peg3 prom inh -58.2, C8 TRAIL sens 3.0, CF NFkB block -11.9, HIF-2a inh -98.5 and KKLEB cytotox 7.6.
Screening CCN(CC)CCNC(=O)c1ccc(Cl)c(S(=O)(=O)N2CCCCCC2)c1 returned Peg3 prom inh 1.2, C8 TRAIL sens -8.4, CF NFkB block -20.4, PPC-1+TRAIL kill 22.3, HIF-2a inh 8.6 and KKLEB cytotox 4.3.
CCN=C1S/C(=C\c2ccc(O)c(OCC)c2)C(=O)N1CC was read as Peg3 prom inh -3.1, C8 TRAIL sens 3.4, CF NFkB block 34.5, PPC-1+TRAIL kill -6.9, HIF-2a inh -59.7 and KKLEB cytotox -18.4.
`CCn1cc(CNCc2cn(C)nc2-c2ccc(C3CCCCC3)cc2)cn1` gave Peg3 prom inh 67.7*, C8 TRAIL sens 7.7, CF NFkB block -5.0, PPC-1+TRAIL kill 26.8, HIF-2a inh 2.2 and KKLEB cytotox 7.7.
For Cc1cc(C(F)(F)F)c(C#N)c(SCC(=O)Nc2nc3ccccc3s2)n1 the results were Peg3 prom inh -76.9, C8 TRAIL sens 44.3, CF NFkB block -6.4, PPC-1+TRAIL kill 11.3, HIF-2a inh -34.8 and KKLEB cytotox -40.0.
`C[C@H]1CN([C@@H](C)CO)S(=O)(=O)c2ccc(Br)cc2O[C@@H]1CN(C)Cc1cccc(F)c1` gave Peg3 prom inh 55.5*, C8 TRAIL sens 1.9, CF NFkB block -9.3, HIF-2a inh 16.5 and KKLEB cytotox -2.3.
`Nn1c(-c2cccs2)nc2sc3c(c2c1=O)CCCC3` gave Peg3 prom inh -257.9, C8 TRAIL sens 40.8, CF NFkB block 10.7, PPC-1+TRAIL kill 28.0, HIF-2a inh -220.6 and KKLEB cytotox 4.2.
`CCCCCn1c(N2CCC(Cc3ccccc3)CC2)nc2c1c(=O)[nH]c(=O)n2C` gave Peg3 prom inh 64.2*, C8 TRAIL sens 15.7, CF NFkB block 20.8, HIF-2a inh -59.6 and KKLEB cytotox -7.8.
Screening COc1cc(OC)cc(-c2c(Sc3ccccc3)c3cc(-c4ccc(OC)c(F)c4)ccc3n2C)c1 returned C8 TRAIL sens 31.0 and HIF-2a inh 10.0.
For Cc1ccc(C(=O)Nc2ccc3ccccc3n2)cc1 the results were Peg3 prom inh -217.6, C8 TRAIL sens 49.8*, CF NFkB block -30.2, HIF-2a inh -244.3 and KKLEB cytotox -0.1.
Screening O=[N+]([O-])/C=C\c1ccc(N2CCOCC2)cc1 returned Peg3 prom inh 14.5, C8 TRAIL sens 2.1, CF NFkB block 24.9, HIF-2a inh 54.9* and KKLEB cytotox -8.3.
For O=C(NC1CCCCC1)C1CCCN1S(=O)(=O)c1ccc(Cl)cc1 (stereo not drawn) the results were Peg3 prom inh 6.9, C8 TRAIL sens -5.6, CF NFkB block 2.5, HIF-2a inh 14.3 and KKLEB cytotox 15.7.
Screening CC[N+](C)(CC)CCOC(=O)C(O)(c1ccccc1)C1CCCCC1 (stereo not drawn) returned Peg3 prom inh -9.9, C8 TRAIL sens -4.9, CF NFkB block 53.8*, PPC-1+TRAIL kill -2.9, HIF-2a inh 29.0 and KKLEB cytotox 5.9.
`Cc1ccc2c(c1)N(C(=O)CCC(=O)NCc1cccc(F)c1)CCO2` gave Peg3 prom inh 1.3, C8 TRAIL sens 1.2, CF NFkB block 9.9, HIF-2a inh 1.8 and KKLEB cytotox -16.7.
